Values joined by “and” are separate entries in the source; they are usually repeats but may differ in a detail not shown here. Equal entries are not always repeated. Results filed as inconclusive are left out. A call without a number means that no potency is given here. Some compounds were tested as several samples or in several runs, with calls that do not always agree. Active and inactive are the calls of the source. Unless noted, calls come from the whole dose curve; as a rule, active = well fitted curve in the direction sought with a large enough effect in the repeat runs; inconclusive = weak or mixed curves; inactive = no such curve, though single readings can be large; an effect the other way counts as inactive or inconclusive.
How the values were obtained:
[1] = qHTS assay for small molecule agonists of the p53 signaling pathway (AID 651631; calls by dose curve; note: nearly all actives have a fitted effect of over 15% in size; note: potency is the fitted concentration of half-maximal effect)
In short: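 p53RE-bla HCT-116 cells; compounds 16 h, 37 °C; LiveBLAzer B/G FRET substrate 2 h RT; fluorescence intensity read-out, qHTS format.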

[2] = qHTS assay for small molecules that induce genotoxicity in human embryonic kidney cells expressing luciferase-tagged ATAD5 (AID 651632); note: nearly all actives have a fitted effect of over 15% in size
In short: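 HEK293T cells carrying luciferase-tagged ATAD5 were given compound or DMSO vehicle and incubated 16 hr at 37C, 5% CO2. Luciferase activity was read after 30 min at room temperature with Amplite; a rise signals genotoxic stress.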

[3] = qHTS assay for small molecule agonists of the p53 signaling pathway - cell viability (AID 651633; calls by dose curve; note: nearly all actives have a fitted effect of over 30% in size; note: potency is the fitted concentration of half-maximal effect)
In short: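 p53RE-bla cells were treated with compound for 16 hours at 37 C. Cytotoxicity was then measured as CellTiter-Glo luminescence after 30 min at room temperature.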

[4] = qHTS assay for small molecules that induce genotoxicity in human embryonic kidney cells expressing luciferase-tagged ATAD5 - cell viability (AID 651634; calls by dose curve; note: nearly all actives have a fitted effect of over 25% in size)
In short: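 HEK293T cells carrying luciferase-tagged ATAD5, 2,000 cells/well, exposed to compound for 15.5 hr at 37C. Viability read as live-cell protease activity by CellTiter-Fluor fluorescence after 30 min at 37C.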

[5] = qHTS assay for small molecule disruptors of the mitochondrial membrane potential (AID 720635); note: potency is the fitted concentration of half-maximal effect
In short: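 HepG2 cells exposed to compound 1 hr at 37C, then Mito-MPS dye 30 min. Ratio read of aggregate (540/590 nm) versus monomer (490/535 nm) fluorescence.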

[6] = qHTS assay to test for compound auto fluorescence at 590 nm (red) in HepG2 cells (AID 720674)
In short: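 HepG2 cells, 2,000 per well in MEM with 10% FBS, attached overnight at 37 C, then got 23 nL compound or DMSO. After 1 hr at 37 C, 5% CO2, red fluorescence was read at 540/590 nm against Rose Bengal sodium as reference.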

[7] = qHTS assay to test for compound auto fluorescence at 535 nm (green) in HepG2 cells (AID 720675)
[8] = qHTS assay to test for compound auto fluorescence at 460 nm (blue) in HEK293 cells (AID 720678)
In short: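 Triamterene serves as the blue fluorophore standard. Compound signal at 405/460 nm is read in HEK293 wells (2,000 cells, 10% dialyzed FBS) after overnight treatment at 37C.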

[9] = qHTS assay to test for compound auto fluorescence at 590 nm (red) in HEK293 cells (AID 720679)
In short: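 We plated HEK293 cells in 10% dialyzed FBS medium, let them adhere for 4-5 hr, then added 23 nL compound. Overnight at 37C and 5% CO2 preceded fluorescence measurement at 540/590nm.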

[10] = qHTS assay for small molecule disruptors of the mitochondrial membrane potential - cell viability (AID 720634; calls by dose curve; note: nearly all actives have a fitted effect of over 20% in size; note: potency is the fitted concentration of half-maximal effect)
In short: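 HepG2 cells, 2,000 per well, attached overnight, then treated 1 hr at 37 C, 5% CO2. Viability read as ATP by CellTiter-Glo luminescence after 30 min at room temperature. Read in the same wells as the m-MPI membrane-potential dye assay.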

Row | SMILES | Potency [1] | Potency [2] | Potency [3] | Potency [4] | Potency [5] | fluorescence, relative to Rose Bengal [6] | fluorescence, % of fluorescein control [7] | fluorescence, % of triamterene [8] | fluorescence, % of fluorescent control [9] | Potency [10] | Potency [6] | Potency [7] | Potency [8] | Potency [9]
1 | CC(C)N=C(N)/N=C(\N)Nc1ccc(Cl)cc1 | inactive | inactive | inactive | inactive | inactive | 0.432% [at 18.6 µM] (inactive) | -0.0393% [at 18.6 µM] (inactive) | -0.225% [at 18.6 µM] (inactive) | -0.126% [at 18.6 µM] (inactive) |  |  |  |  | 
2 | NC(=O)c1ccccc1N | inactive | inactive | inactive | inactive | inactive |  |  |  |  | inactive | inactive | inactive | inactive | inactive
3 | CC(C)(c1cc(Br)c(O)c(Br)c1)c1cc(Br)c(O)c(Br)c1 | 48.4 µM (active) and 41 µM (active) | inactive | 60.9 µM (active) and 24.3 µM (active) and 23 µM (active) |  | 4.84 µM (active) and 7.67 µM (active) and 1.83 µM (active) |  |  |  |  | inactive and 60.9 µM (active) | inactive | inactive | inactive | inactive
4 | CCCCCCCCCCOCC(O)CN (configuration not stated) | 33.5 µM (active) | inactive | 29.8 µM (active) |  |  |  |  |  |  | inactive | inactive | inactive | inactive | inactive
5 | CCOC(=O)COc1ccc(C)cc1 | inactive | inactive | inactive | inactive | inactive |  |  |  |  | inactive | inactive | inactive | inactive | inactive
6 | N[C@@H](CSSC[C@H](N)C(=O)O)C(=O)O | inactive | inactive | inactive | inactive |  |  |  |  |  | inactive | inactive | inactive | inactive | inactive
7 | CCc1cccc(C)c1 | inactive | inactive | inactive | inactive |  |  |  |  |  | inactive | inactive | inactive | inactive | inactive
8 | CCCCCCCCCCCC(=O)N(CC)CC | inactive | inactive | inactive |  | inactive |  |  |  |  | inactive | inactive | inactive | inactive | inactive
9 | CCOC(=O)C1=C(C)NC(C)=C(C(=O)OCC)C1c1ccccc1/C=C/C(=O)OC(C)(C)C | 29.8 µM (active) | inactive | 29.8 µM (active) |  | 10.6 µM (active) |  |  |  |  |  | inactive | inactive | inactive | inactive
10 | O=C(O)c1cccc(Cl)n1 | inactive | inactive | inactive | inactive | inactive |  |  |  |  | inactive | inactive | inactive | inactive | inactive
11 | CCCC(CC)CCCCCCCN (configuration not stated) | inactive | inactive | inactive |  |  |  |  |  |  | inactive | inactive | inactive |  | inactive
12 | CC(COC(=O)c1ccccc1)OC(=O)c1ccccc1 (configuration not stated) | inactive | inactive | inactive | inactive |  |  |  |  |  | inactive | inactive | inactive | inactive | inactive
13 | [O]=[Zr] | inactive | inactive | inactive | inactive | inactive |  |  |  |  |  | inactive | inactive | inactive | inactive
14 | COC(=O)NCCC[Si](OC)(OC)OC | inactive | inactive | inactive | inactive |  |  |  |  |  | inactive | inactive | inactive | inactive | inactive
15 | Cc1cccc(Br)c1 | inactive | inactive | inactive | inactive | inactive |  |  |  |  |  | inactive | inactive | inactive | inactive
16 | ClC/C=C\CCl | inactive | inactive | inactive | inactive | inactive |  |  |  |  | inactive | inactive | inactive | inactive | inactive
17 | CC(C)=C1CC[C@@H](C)CC1=O | inactive | inactive | inactive | inactive | inactive |  |  |  |  | inactive | inactive | inactive | inactive | inactive
18 | CCNc1nc(NC(C)CC)nc(OC)n1 (configuration not stated) | inactive | inactive | inactive | inactive | inactive |  |  |  |  | inactive | inactive | inactive | inactive | inactive
19 | Cc1cn[nH]c1 | inactive | inactive | inactive | inactive | inactive |  |  |  |  |  | inactive | inactive | inactive | inactive
20 | CCCCOC(=O)C(C)CC (configuration not stated) | inactive | inactive | inactive | inactive |  |  |  |  |  | inactive | inactive | inactive | inactive | inactive
21 | O=C(Nc1ccc(Cl)c(Cl)c1)c1cc(Cl)cc(Cl)c1O | 3.06 µM (active) | inactive | 0.273 µM (active) |  | 0.137 µM (active) |  |  |  |  | 1.37 µM (active) | inactive | inactive |  | inactive
22 | CCCCCCCCCC(=O)N(C)C | inactive | inactive | inactive |  |  |  |  |  |  | inactive | inactive | inactive |  | inactive
